Growth data for 40 compounds are collected here from PubChem BioAssay (NCI).

About 83,000 compounds went through this panel and 20% of them were active in at least one assay; those are over-represented in the sample as a whole.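 The test compound was applied at a single concentration to cells in 96-well plates for 48 hours, and percent growth was recorded.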 Active and inactive are the calls of the source.

This assay concerns CCRF-CEM leukemia. The assay can be described thus: NCI-60 one-dose screen, 48 h (100 = growth as untreated, 0 = no growth, -100 = all killed). The following applies: 10 µM unless noted. As to the method: Growth inhibition of the CCRF-CEM human tumor cell line is measured as a screen for anti-cancer activity. Cells are grown in 96 well plates and exposed to the test compound for 48 hours. Compounds are tested at a single concentration, which is 10^-5 M for most compounds. The reported endpoint is percent growth (GI% or GIPRCNT), where numbers from 0 - 100% represent growth inhibition, and numbers from -100% - 0 represent cell death. For example, a value of 40 represents 60% growth inhibition. A value of 0 means no net growth occurred over the course of the experiment. A value of -40 indicates 40% of cells at the beginning of the experiment died by the end of the experiment. A value of -100 means all cells are dead at the end of the experiment.
NCI-60 Human Tumor Cell Lines Screen was performed using the standard one-dose NCI protocol, which is described in more detail at https://dtp.cancer.gov/discovery_development/nci-60/default.htm.
Compounds with GIPRCNT values below 10 were considered active. Activity score was based on GIPRCNT using the following formula: […]
Score is 0 for GIPRCNT values of 100 or above, 50 for GIPRCNT values of 0, and 100 for GIPRCNT values of -100.
Take `Cc1cc(Cl)c2c(N(C)C)cccc2n1`: the growth was 89.8% (inactive).
Under `C=C1C(=O)O[C@H]2[C@H]1CC/C(COC(=O)NCc1cc3ccccc3[nH]1)=C\CC[C@@]1(C)O[C@@H]21` stands 2.95% (active).
The figure for `COc1ccc2[nH]cc(-c3nc(-c4c[nH]c5ncccc45)cs3)c2c1` is 28.3% (inactive); for `Cc1cc(C)n(Cc2cc(C(C)(C)C)cc(C(C)(C)C)c2)c(=O)c1C#N` it is 87.9% (inactive); for `CC1(C)CC[C@]2(CO)CC[C@]3(C)C(=CC[C@@H]4[C@@]5(C)CC[C@H](NCO)C(C)(C)[C@@H]5CC[C@]43C)[C@@H]2C1` it is 0.708% (active).
Take `CC(C)(C)c1[nH]nc2c1C(c1cc3ccccc3[nH]c1=O)Nc1cc(C(=O)OCc3ccccc3)ccc1N2` (stereo not given): the growth was 37.9% (inactive).
As to `COc1cc(-c2nc(-c3ccccc3)c(-c3ccccc3)[nH]2)cc(OC)c1O`, the growth was -0.116% (active).
As to `CC(C)=CCC[C@](C)(O)[C@H]1CC[C@]2(C)[C@@H]1CC[C@@H]1[C@@]3(C)C/C(=C/c4cccc([N+](=O)[O-])c4)C(=O)C(C)(C)[C@@H]3CC[C@]12C`, the growth was 76.3% (inactive).
Turning to `COC(=O)[C@]12CC[C@@H](C)[C@H](C)[C@@H]1C1=CC[C@@H]3[C@@]4(C)CC(=O)[C@H](OC(=O)c5ccco5)[C@@]5(C)COC(=C45)C[C@@]3(C)[C@]1(C)CC2`, the growth was 25.1% (inactive).
Regarding `C#CCn1c(C)cc(C)c(C#N)c1=O`, the growth was 99.2% (inactive).
Regarding `Fc1ccc(NCc2nnc(-c3ccc(Cl)cc3)o2)cc1`, the growth was 74.6% (inactive).
Regarding `Nc1c(C(=O)Nc2cccc3ccccc23)sc2nc3c(cc12)CCCC3`, the growth was 16.6% (inactive).
Turning to `O=c1[nH]c2c3ccncc3cc(-c3cccc(Cl)c3)c2c2cnccc12`, the growth was 56.4% (inactive).
In the case of `Cc1nn2c(-c3nc4cc(Cl)c(Cl)cc4[nH]3)c(-c3ccc(F)cc3)nc2s1`, the growth was 66.5% (inactive).
With `C#Cc1cc2c(N)c(C(=O)c3cc(OC)c(OC)c(OC)c3)[nH]c2cc1OC`, the growth is 16% (inactive).
Regarding `C[C@]12CC[C@@H]3c4ccc(O)cc4CC[C@H]3[C@@H]1C[C@H](O)[C@@H]2O`, the growth is 103% (inactive).
As for `CCN1CCN(C(=O)[C@]23CCC(C)(C)C[C@@H]2C2=CC[C@@H]4[C@@]5(C)C/C(=C/c6cccnc6)C(=O)C(C)(C)[C@@H]5CC[C@@]4(C)[C@]2(C)CC3)CC1`, the growth is 33.4% (inactive).
Take `CCSc1ncnc2c1ncn2C1OC(CO)C(O)C1O` (stereo not given): the growth is 23.4% (inactive).
Turning to `COc1ccc2c(c1)c(-c1nc(-c3c[nH]c4ncccc34)cs1)cn2CCCN1CCCCC1`, the growth is -0.15% (active).
With `Brc1cnc2[nH]cc(-c3nnc(-c4ccccc4)o3)c2c1`, the growth was 102% (inactive).
On to `N#C/C(=C\c1ccc(-c2ccc(Br)cc2)o1)c1nc(-c2ccco2)cs1`, for which the growth is 89.9% (inactive).
In the case of `CCN(CC)C(=O)CCCCCn1c2ccccc2c2c3c(c4c5ccccc5[nH]c4c21)C(=O)N(O)C3=O`, the growth is 21.3% (inactive).
As for `CC(=O)Nc1cc(F)cc(C(F)(F)F)c1Cl`, the growth is 102% (inactive).
`CCCCC/C(=C\c1ccccc1)C1OC(C)C(C)O1` (stereo not given): the growth is 97.2% (inactive).
Under `COc1ccc2c(c1)C(Br)=C(CCO)C2c1ccccc1` (stereo not given) stands 95.2% (inactive); under `COC(=O)[C@]12CC[C@@H](C(/C=C/c3cccnc3)=N/O)[C@@H]1[C@H]1CC[C@@H]3[C@@]4(C)CC(=C/c5cccnc5)/C(=N/O)C(C)(C)[C@@H]4CC[C@@]3(C)[C@]1(C)CC2`, 16.6% (inactive).
Under `CCN(CC)CCCCCCNc1ccnc2cc(Cl)ccc12` stands 113% (inactive).
On to `C(=C\c1c[nH]c2ccccc12)/c1ccc2ccccc2n1`, for which the growth was 14.9% (inactive).
Consider `Cn1c(/C(C#N)=C/c2ccc3ccccc3c2)cc2ccccc21`, for which the growth is 11.8% (inactive).
Consider `Cc1cc(Cl)nc(N(CCCNc2ccnc3cc(Cl)ccc23)Cc2ccco2)n1`, for which the growth was 20.6% (inactive).
`Cc1ccc(NC2CC(=O)N(c3c(C)cc(C)cc3C)C2=O)c(C)c1` (stereo not given): the growth was 88.6% (inactive).
For `C/C(=N\Nc1cc(C)c2cc(C)ccc2n1)c1ccccn1`, the growth was -22% (active).
For the compound `N#C/C(=C\c1ccc(-c2ccc(Cl)cc2)o1)c1nc(-c2ccco2)cs1`, the growth was 93.9% (inactive).
Under `Fc1ccc(Nc2nc(Nc3ccc(-c4nc5ccccc5[nH]4)cc3)nc(N3CCCC3)n2)cc1` stands 5.35% (active).
Under `O=S(=O)(NCCNc1cc(-c2cn(-c3ccccc3)nc2-c2cccc(O)c2)ccn1)c1cccc(F)c1` stands 18.7% (inactive).
Turning to `N#CC1=C(N)Oc2ccc3ccccc3c2C1c1ccccc1` (stereo not given), the growth was 20.7% (inactive).
The figure for `CC(Cc1ccco1)C(=O)NC(N)=O` (stereo not given) is 98.9% (inactive); for `CCCCn1c(-c2ccc(O)cc2)cn2c3c(=O)[nH]c(=O)n(C)c3nc12` it is 80% (inactive); for `Cc1ccccc1-c1nc(C(Cl)Cl)nc2cc(-c3ccccc3)nn12` it is 102% (inactive).
Under `COc1cc2ncnc(Nc3ccc(Oc4ccnc(C)c4)c(C)c3)c2cc1NC(=O)CC1CCSS1` (stereo not given) stands -30.8% (active).
